# Assay outcomes deposited in PubChem BioAssay by several laboratories.
# Rows were chosen to be rich in hits. Some 3.4% of all compounds tested hit in one or more screens of this group.
# Shn3 inh set2 = Schnurri-3 reporter inhibition in Clone20 osteoblasts. inhibition, % at 12.5 µM. Clone20 osteoblast Shn3 3'UTR firefly luciferase, 24 h. 0.52% of 360,000 active;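 active = mean inhibition of at least 75% with every replicate also reaching 75%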;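 note: 0% = median of neutral control wells and 100% = pilot-screen positive control compound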
# HIF-2a inh = inhibitors of HIF-2a | inhibition, % at 18.8 µM | 0.72% of 360,000 active | 786-0 RCC cells HIF-2a reporter, luciferase luminescence, overnight;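 active = inhibition of the luminescence signal of 40% or more relative to plate controls, in a single-dose primary screen at 18.75 µM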
# EBV LMP1 NFkB = Epstein-Barr LMP1 NF-kappaB reporter inhibition. inhibition, % at 12.5 µM. 0.69% of 350,000 active. LMP1-induced NF-kappaB luciferase reporter cells, luminescence; in the data active = inhibition above about 41%;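 note: 0% = neutral control wells and 100% = reference inhibitor control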
# TRPM1 prom inh = inhibitors of MITF-driven TRPM1 promoter in melanoma cells. SK-MEL-5 TRPM1 promoter luciferase, 24 h. inhibition, % at 12.5 µM. 0.83% of 330,000 active;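 active = mean inhibition across replicates of 60% or more, whatever share of single replicates reaches that level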
# TROY NFkB inh = TROY signaling inhibition. inhibition, % at 10 µM. 0.98% of 360,000 active. Q293 LMP1-TROYcd NF-kB luciferase reporter, 4 h;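 active = compounds whose plate-normalised and pattern-corrected inhibition of the luciferase reporter signal at the single screening dose is 50% or more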
# TWEAK-Fn14 inh = TWEAK-Fn14 signaling inhibition | TWEAK-stimulated Fn14 reporter cells, luciferase luminescence, 8 h | AID 1159606 | inhibition, % at 10 µM | 2% of 360,000 active; in the data active = inhibition above about 50%
# Mdm2 MdmX conf = confirmation of inhibitors of human Mdm2/MdmX interaction, set 2; shares compounds with HIF-2a inh; SaOS-2 split-luciferase Mdm2/MdmX complementation, luminescence; inhibition, % at 8 µM; 99% of 740 active;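 active = mean inhibition of the luminescence signal across two replicates at or above 26 percent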
# HIF-2a conf = confirmation of HIF-2a inhibitors; 56% of 1,800 active; 786-0 RCC cells, HIF-2a luciferase reporter luminescence, overnight; inhibition, % at 18.8 µM; shares compounds with HIF-2a inh; AID 651580;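 active = mean inhibition across four replicates of at least 40 percent at the single tested concentration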
# HIF-1a cs = inhibits HIF-1a reporter, a counter-screen for HIF-2a inhibitors; shares compounds with HIF-2a inh; MiaPaCa-2 HIF-1a luciferase reporter, desferoxamine, overnight; inhibition, % at 18.8 µM; 72% of 1,800 active; AID 651589;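 active = mean inhibition of the reporter signal across four replicates at the single tested dose of 50% or more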
# Active calls of the source: *; nt = no result given.
SMILES,Shn3 inh set2,HIF-2a inh,EBV LMP1 NFkB,TRPM1 prom inh,TROY NFkB inh,TWEAK-Fn14 inh,Mdm2 MdmX conf,HIF-2a conf,HIF-1a cs
c1cc(-c2cc3nc(NC4CCCCC4)ccn3n2)ccc1OCCN1CCOCC1,46.8,-118.6,nt,nt,-11.0,21.9,nt,nt,nt
COC(=O)c1ccc(Sc2nnnn2-c2ccccc2)c([N+](=O)[O-])c1,15.2,40.3*,-8.6,52.8,35.6,84.1*,nt,3.7,-14.5
COc1ccc(CNC[C@@H](CCCCN(C)Cc2ccc(OC)cc2)N2C[C@H](c3ccccc3)N(CCc3ccc(Cl)c(Cl)c3)C(=O)C2=O)cc1,94.9*,96.7*,88.8*,96.3*,33.5,96.7*,103.5*,nt,nt
CC(C)=NOc1cc(NC(=O)CCl)cc([N+](=O)[O-])c1,74.1,43.9*,-4.4,87.2*,-15.9,22.9,103.2*,66.3*,106.5*
O=C(O)c1ccc(N/N=C/c2c[nH]c3ccccc23)cc1,31.0,51.5*,35.9,57.8,52.6*,-16.4,nt,78.2*,59.9*
Cc1ccc(Sc2c(C=O)c3ccccc3n2C)cc1,7.8,15.8,18.6,-9.9,52.3*,69.4*,91.5*,nt,nt
COc1cc(C(=O)N2CCN(S(=O)(=O)c3ccc(C)cc3C)CC2)ccc1OCC(=O)N1CCOCC1,-3.6,12.3,1.0,1.0,4.6,-30.3,nt,nt,nt
COc1cccc(/C=C2/CCC(CN(C)C)C2=O)c1 (stereo not drawn),77.6,59.8*,-21.5,97.5*,9.8,85.7*,nt,20.6,103.4*
O=C(Nc1ccccc1)c1cccc(C(=O)Nc2ccccc2)n1,34.2,14.2,13.8,4.1,2.1,1.5,nt,nt,nt
OC(c1ccco1)c1nc(-c2ccc(F)c(Cl)c2)cs1 (stereo not drawn),1.8,-107.0,nt,nt,-26.2,-6.2,nt,nt,nt
O=C1CSC(=S)N1Cc1cccnc1,19.0,46.6*,22.8,22.5,6.3,46.7,100.7*,nt,nt
CCN(CC)CCN1C(=O)/C(=C\c2ccc(Cl)c([N+](=O)[O-])c2)SC1=Nc1ccc(OC)cc1,96.4*,96.4*,30.1,93.6*,74.1*,99.0*,nt,53.6*,104.1*
COc1ccc(C2=Nn3c(nnc3-c3ccccc3C(F)(F)F)SC2)cc1OC1CCOC1 (stereo not drawn),4.5,28.4,11.6,5.0,8.1,-22.9,nt,nt,nt
C=C1CC2(CC(c3ccccc3)OC(c3ccccc3)C2)OC1=O (stereo not drawn),97.1*,87.1*,-2.6,107.2*,22.5,86.8*,nt,91.3*,105.8*
O=c1cc(-c2ccccc2)oc2ccc3ccccc3c12,62.8,50.6*,67.7*,nt,74.7*,93.2*,nt,69.5*,56.6*
O=C(NNc1nc2ccccc2o1)c1ccccc1,-38.4,47.0*,nt,nt,36.1,6.7,nt,80.2*,-26.1
CSc1nsc(SC)c1-c1ccc(Cl)cc1,-19.4,-0.2,-13.3,nt,1.9,-16.6,nt,nt,nt
CCN1C[C@@H]2[C@@H]3C(=O)N(Cc4ccccc4)C(=O)[C@@H]3[C@](CC)(C1=O)N2C(=O)c1ccccc1,-20.1,11.0,2.2,4.5,-9.2,4.1,nt,nt,nt
Cc1csc(NC(=O)c2ccccc2)n1,-74.4,-215.7,-7.9,nt,-51.6,1.8,nt,nt,nt
COc1ccc(C(NC(=O)c2c(F)c(F)c(F)c(F)c2F)c2ccccc2)cc1 (stereo not drawn),41.0,83.1*,4.5,39.8,69.0*,5.2,nt,56.9*,100.2*
C=CCC[C@@H](Cc1ccc(F)cc1)C(=O)OC[C@H](Cc1c[nH]c2ccccc12)NC(=O)[C@@H](CC=C)CC(=O)N[C@H](CO)Cc1ccccc1,11.3,15.4,-3.1,15.4,13.7,20.0,nt,nt,nt
C[C@@H](C(=O)Nc1ccc2c(c1)OCO2)n1c(=O)[nH]c2ccccc2c1=O,-14.9,-6.7,-2.8,9.3,1.7,-5.1,nt,nt,nt
CCN1CCN(c2ccc(S(=O)(=O)N3CCCCC3)cc2NC(=O)/C=C/c2ccc(OC)c(OC)c2)CC1,8.0,-1.5,7.1,-4.7,13.8,-16.6,nt,nt,nt
COc1ccc(CNC(=O)COC(=O)CCCOc2ccc(Cl)cc2Cl)cc1,-16.1,43.2*,-7.4,2.8,5.3,8.7,nt,28.8,19.9
Cc1ccc(C(=O)N/N=C\c2ccc([N+](=O)[O-])s2)cn1,-1.0,63.4*,1.5,109.4*,-5.0,20.3,nt,56.2*,55.9*
SMILES,Shn3 inh set2,HIF-2a inh,EBV LMP1 NFkB,TRPM1 prom inh,TROY NFkB inh,TWEAK-Fn14 inh,Mdm2 MdmX conf,HIF-2a conf,HIF-1a cs
O=C(O)c1cccc(NC(=S)NC(=O)c2ccc3ccccc3c2)c1,14.8,73.9*,7.6,39.5,-30.8,19.8,nt,75.6*,-26.0
CSc1ccc(-c2nc(CSCC(=O)NCCCN3CCCC3=O)c(C)o2)cc1,13.7,1.0,4.1,12.0,-9.6,3.4,nt,nt,nt
NCCCC[C@H](N)c1nnc([C@H](CCC(=O)O)NC(=O)C2CCNCC2)o1,-3.7,4.1,6.2,-16.3,-0.9,-10.0,nt,nt,nt
CCOc1cc(/C=N/NC(=O)c2nnn(-c3nonc3N)c2C)ccc1OCc1ccc(F)cc1,-2.2,8.4,-4.5,10.7,-22.0,-37.5,nt,nt,nt
CCOC(=O)C1CCCN(C(=O)COc2ccc(C(C)(C)C)cc2)CC1 (stereo not drawn),-0.5,47.3*,nt,nt,-4.8,-7.2,nt,58.0*,-26.7
COc1cccc(CN2CCC2(C)C(=O)NCCc2ccccn2)c1OC (stereo not drawn),6.7,-5.7,nt,nt,0.5,8.8,nt,nt,nt
Cc1ccc(Cn2ccsc2=NC(=O)CCl)cc1,5.0,18.1,6.8,42.2,10.1,32.0,103.0*,nt,nt
O=C1NC[C@H](Cc2ccccc2)N(C[C@H]2CCCN2C[C@H](Cc2ccccc2)N2C[C@H](Cc3ccccc3)N(CC3CCCCCC3)C(=O)C2=O)C1=O,5.7,80.4*,6.2,1.8,46.1,31.3,nt,1.9,105.5*
COc1ccc(C(=O)CC(=O)C(=O)Nc2ccccc2OC)cc1,15.2,10.4,3.9,17.1,-31.9,-46.3,nt,nt,nt
CCOC(=O)COc1ccc(S(=O)(=O)N2CCN(C(=O)OCC)CC2)cc1,3.2,17.0,2.7,8.5,-4.8,8.0,nt,nt,nt
COC(=O)CCSc1cc(NCCOC(C)=O)c([N+](=O)[O-])c2nonc12,-28.3,13.2,13.5,-2.4,21.3,20.0,nt,nt,nt
OCCC1CN(Cc2ccc(Oc3ncccn3)cc2)CCN1C1CCCC1 (stereo not drawn),-10.7,-6.4,2.2,-3.2,6.7,1.6,nt,nt,nt
Cc1ccccc1C(=O)N1CCN(c2ccc(NC(=O)c3ccc([N+](=O)[O-])o3)cc2)CC1,99.4*,96.0*,-0.9,80.5*,17.5,10.4,nt,-0.2,100.5*
Cc1ccc(Sc2c([N+](=O)[O-])c(=O)n(C)c3ccccc23)cc1,72.4,51.5*,1.7,20.7,67.8*,-101.9,nt,5.9,86.7*
